Results filed as inconclusive are left out. A number with no mark means an inactive call. Activity calls are given as the source filed them. Calls follow the shape of the dose curve; as a rule, active = well fitted inhibition curve with a large enough effect; inconclusive = small, poorly fitted or top-dose-only effect; inactive = no such curve, though single readings can be large or run the other way. Where a SMILES comes first, the peptide text is derived from it. Bridges are numbered along the chain shown (N, C = ends). [ ]: non-standard residue; d: D form. ξ: configuration not given here. ξPhe(βξ-Me) = CC(c1ccccc1)C(N)C(=O)O; NMeY = CN[CH](Cc1ccc(O)cc1)C(=O)O; GABA = NCCCC(=O)O
% is scaled to controls: 0 for no effect and ±100 for the full control effect; potency is read from the fitted curve at half-maximal effect.

This test relates to Zika virus NS2B-NS3 protease (unlinked complex). Put plainly: Primary screen GU Rhodamine qHTS for Zika virus inhibitors: Unlinked NS2B-NS3 protease assay (AID 1347159). Also: nearly all actives have a fitted effect of over 60% in size. The following applies: Recombinant ZIKV NS2B-NS3 protease, Rhodamine110 substrate fluorescence; series mostly up to 107 µM; activity change, negative = inhibition: at the top concentration. From the text:
Avindra Nath, Ph.D., National Institute of Neurological Disorders and Stroke (NINDS), Bethesda, MD
Radhakrishnan Padmanabhan, Ph.D., Georgetown University (GU), Washington D.C.
Zika Virus causes congenital defects, including microcephaly and is associated with Guillain-Barre syndrome, eningoencephalitis and myelitis in infected adult. […] Using a target-based approach, we hope to establish a screening paradigm to uncover novel, cell-active NS2B-NS3 protease (Zika Virus) specific inhibitors from NCATS' collection of small molecules using qHTS.
Four assay panel was created to identify potential Zika Virus inhibitors. Namely, (1) GU unlinked NS2B-NS3 AMC tagged protease qHTS, (2) GU unlinked NS2B-NS3 Rhodamine tagged protease qHTS, (3) NINDS linked NS2B-NS3 AMC tagged protease qHTS, (4) NINDS linked NS2B-NS3 Rhodamine tagged protease qHTS. Active compounds were re-acquired and re-screened to confirm inhibition. Inhibitors were further screened against various confirmatory and counterscreens in dose response format.
Early Translation Branch (ETB)
National Center for Advancing Translational Sciences (NCATS), Rockville, MD
National Institute of Health (NIH), Bethesda, Maryland
Padmanabhan lab provided the NS2B hydrophilic domain and NS3 protease domain in a noncovalent complex used for the unlinked assay. Control compound aprotinin is obtained from Thermo Scientific (#78432; Waltham, Massachusetts). Rhodamine110 substrate ([N-Cbz]-Nle-Lys-Arg-Arg-Rhod110-Arg-Arg-Lys-Nle-[N-Cbz]) was purchased from either Genscript or Bachem.
1536-well Protease (Rhodamine110 Substrate) Assay:
Briefly, 3 microL of enzyme (25 nM final concentration), in assay buffer (10 mM Tris-HCl pH 8.0 with 0.01% Tween 20) were dispensed into a 1,536-well solid-bottom black plate (Greiner Bio One, Monroe, NC). Twenty-three nL of compounds (final concentration range 7.28 nM to 114 microM) or control Aprotinin (final concentration range 3.47 nM to 114 microM) were transferred via Wako Pin-tool (Wako Automation, Richmond, VA). Samples were incubated (room temperature, protected from light) for 15 minutes followed by a 1 microL Rhodamine110 substrate addition (1.5 microM final concentration). Plates were then immediately read on a ViewLux High-throughput CCD imager (PerkinElmer, Waltham, MA) equipped with FITC fluorescence optics (480(20) nm excitation, 540(25) nm emission), then incubated (room temperature, protected from light) for 15 minutes (~15% conversion). The change in fluorescence intensity over the 15-minute reaction period was normalized against no-inhibitor and no-enzyme controls and the resulting percent inhibition data were fitted to a 4-parameter Hill equation. Aprotinin was used as intraplate control.
As for `CN(C)CCCCC(=O)Nc1ccc(NC(=S)NC(=O)c2ccc(C(C)(C)C)cc2)cc1`, the “activity change, negative = inhibition” value was -75.2%. `CN=C(N)NCCCCC/C=C(/C)CC(C)C1OC(=O)C(C)C(O)/C=C/C(C)C(O)CC(O)C(C)C(O)CCC(C)C(O)CC2(O)OC(CC(OC(=O)CC(=O)O)CC(O)CC(O)C(C)C(O)/C(C)=C/CCC1C)CC(O)C2O` (stereo not given): the “activity change, negative = inhibition” value is 93.7% [at 32.5 µM]. `COc1c2c(c(C)c3c1C(=O)OC3)OC1(C)CC(O)C(C(C)(C)O)C(C)(CCC(=O)O)C1C2` (stereo not given): the “activity change, negative = inhibition” value was 20.8% [at 57.1 µM]. `COc1c2c(c(CO)c3c1C(=O)OC3)OC1(C)CCC3(O)C(C)(C)OC(=O)CCC3(C)C1C2` (stereo not given): the “activity change, negative = inhibition” value is 13.4% [at 57.1 µM]. For `COc1cc2ncnc(N3CCC(Oc4cnc5ccccc5n4)C3)c2cc1OC` (stereo not given), the “activity change, negative = inhibition” value is -0.933%. For the molecule `C[C@H](Oc1ccc(S(C)(=O)=O)cc1C(=O)N1CCN(c2ncc(C(F)(F)F)cc2F)CC1)C(F)(F)F`, the “activity change, negative = inhibition” value is 24.3%. On to `CC1OC(OCC2OC(OC3CCC4(C)C(CCC5(C)C4CC=C4C6CC(C)(C)CCC6(C(=O)OC6OC(CO)C(O)C(O)C6O)CCC45C)C3(C)CO)C(O)C(O)C2O)C(O)C(O)C1O` (stereo not given), for which the “activity change, negative = inhibition” value is 6.58% [at 32.5 µM]. Turning to `C[C@@]12CC[C@@H]3[C@@](CC[C@H]4[C@@]3(C)CCC[C@@]4(C)C(=O)O)(CC1=O)C2`, the “activity change, negative = inhibition” value is 0%.

For `CC(Oc1cc(-n2cnc3ccc(CN4CCN(C)CC4)cc32)sc1C(N)=O)c1ccccc1C(F)(F)F` (stereo not given), the “activity change, negative = inhibition” value was 35%. Take `Cc1cc(C)nc(NS(=O)(=O)c2ccc(NC(=S)NC(=O)COc3ccc(Br)cc3Cl)cc2)n1`: the Potency was 7.08 µM (active). Turning to `Nc1nc2c(c(N3CCNCC3)n1)CCC1=C2[C@@H]2CCCC[C@@H]2O1`, the “activity change, negative = inhibition” value is 14.3%. Consider `CC(=O)O[C@H]1CC[C@H](C)[C@@]2(C)[C@H](OC(C)=O)c3c(C)coc3C(=O)[C@H]12`, for which the “activity change, negative = inhibition” value was 18.7%. Consider `CCC(C)C1NC(=O)C2CCCN2C(=O)C(NC(C)=O)C(C)OC(=O)C(Cc2ccc(OC)cc2)N(C)C(=O)C2CCCN2C(=O)C(C(C)C)NC1=O` (stereo not given) (Ac-TPIVP[NMeY](Me); ester 1-C; configuration not given here), for which the “activity change, negative = inhibition” value was 19.8% [at 32.5 µM]. For the molecule `O=C(O)c1cc(I)ccc1NC(=O)[C@H](Cc1ccccc1)NCc1ccccc1`, the Potency is 11.2 µM (active). For `CC(C)(C)Nc1nc(Nc2ccc(C(N)=O)cc2)cc(N)c1C#N`, the “activity change, negative = inhibition” value is 26.9%. Still for that read-out and setting: for `NC(=O)Nc1cc(-c2cccc(F)c2)sc1C(=O)NC1CCCNC1` (stereo not given) the value was 113%. On the same count and under the same terms, for `CCOCc1nc2c(N)nc3ccccc3c2n1CC(C)(C)O` the value was -0.546%.

With `C/C1=C\CCC(C)CCO[C@@H]2O[C@H](CO[C@@H]3OC[C@H](O)[C@H](O)[C@H]3OC1=O)[C@@H](O)[C@H](O)[C@H]2O` (stereo not given in full), the Potency was 31.6 µM (active). With `COc1c(C)c(OCC(O)C(C)(C)O)cc2c1COC2=O` (stereo not given), the “activity change, negative = inhibition” value was 24.8%. As to `C=C1C(=O)OC2C1C(O)CC1(C)C(O)CCC(C=O)C21` (stereo not given), the “activity change, negative = inhibition” value is 27.6%. As to `COc1ccc(-n2[nH]c(=O)c3[nH]c4cc(Cl)ccc4c(=O)c3c2=O)c(C)c1`, the Potency was 56.2 µM (active).

In the case of `CC1CCC2C(C)(C)[C@@H](O)CC[C@]2(C)C12Cc1c(O)cc3c(c1O2)CN(C(CCC(=O)O)C(=O)O)C3=O` (stereo not given in full), the “activity change, negative = inhibition” value is -25.5% [at 57.1 µM]. As to `C[C@@H]1O[C@@H](O[C@H]2[C@@H]3C=CO[C@@H](O[C@@H]4O[C@H](CO)[C@@H](O)[C@H](O)[C@H]4O)[C@@H]3[C@@]3(CO)O[C@@H]23)[C@H](OC(=O)/C=C/c2ccc(O)c(O)c2)[C@H](O)[C@H]1O`, the “activity change, negative = inhibition” value was -16.2% [at 32.5 µM].

Turning to `OC/C=C/c1ccc(O[C@@H]2O[C@H](CO)[C@@H](O)[C@H](O)[C@H]2O)cc1`, the “activity change, negative = inhibition” value was -2.27%. On to `Cc1c(NC(=O)c2cc(C(N)=O)nc3cc(F)ccc23)c(C(F)(F)F)nn1Cc1ccc(C#N)cc1`, for which the “activity change, negative = inhibition” value is 146% [at 32.5 µM].

For the molecule `CC(C)CC1NC(=O)C(C)NC(=O)C(CC(C)C)OC(=O)CCCNC1=O` (stereo not given), the “activity change, negative = inhibition” value is -14.5%. `CS(=O)(=O)N(CC(=O)NCC1CC1)c1cc(C(F)(F)F)ccc1Cl`: the “activity change, negative = inhibition” value is 61.2%.

Consider `N#Cc1cc(F)cc(-c2nc(-c3ccccn3)no2)c1`, for which the “activity change, negative = inhibition” value was -2.05%. Same read-out and setting: for `CC1(C)CC[C@@]2(C(=O)O[C@@H]3O[C@H](CO)[C@@H](O)[C@H](O)[C@H]3O)C(C1)C1=CCC3[C@@]4(C)CC[C@@H](O[C@@H]5O[C@H](C(=O)O)[C@@H](O[C@@H]6OC[C@@H](O)[C@H](O)[C@H]6O)[C@H](O[C@@H]6OC[C@](O)(CO)[C@H]6O)[C@H]5O)C(C)(C)C4CC[C@@]3(C)[C@]1(C)C[C@H]2O` (stereo not given in full) the value was -1.11% [at 32.5 µM]. With `CCN1CCN(Cc2ccc(NC(=O)c3ccc(C)c(NC(=O)c4cncc(-c5cccs5)c4)c3)cc2C(F)(F)F)CC1`, the “activity change, negative = inhibition” value is 206%. Regarding `CC(C)C(C(=O)N(C)C(C)C(N)=O)N(C)C(=O)C1CCCN1C(=O)/C=C/C=C/C(O)C(C)O` (stereo not given), the “activity change, negative = inhibition” value was 20.5% [at 57.1 µM]. In the case of `CC(O)c1cc(C(=O)N[C@@H](C)Cn2ccc(-c3ccc(C#N)c(Cl)c3)n2)n[nH]1` (stereo not given in full), the “activity change, negative = inhibition” value was 9.93%. In the case of `C=C[C@H]1C(O[C@@H]2O[C@H](CO)[C@@H](O)[C@H](O)[C@H]2O)OC=C2C(=O)N3CCc4c([nH]c5ccccc45)[C@H]3C[C@H]21` (stereo not given in full), the “activity change, negative = inhibition” value was -12.9% [at 57.1 µM].

As to `C[C@@H]1CCC2C(C)(C)[C@H](O)CC[C@]2(C)[C@@]12Cc1c(O)cc3c(c1O2)CNC3=O` (stereo not given in full), the “activity change, negative = inhibition” value is -27.3%.

Regarding `COc1ccc(CC2C(=O)NC(C)C(=O)N(C)C3Cc4ccc(cc4)Oc4cc(ccc4OC4OC(CO)C(O)C(O)C4O)CC(C(=O)NC(C)C(=O)NC(C)C(=O)N2C)N(C)C3=O)cc1` (stereo not given), the “activity change, negative = inhibition” value was -8.53% [at 32.5 µM]. For the molecule `COc1ccc2[nH]c3c(-c4cccc5ccccc45)nccc3c2c1`, the “activity change, negative = inhibition” value was 9.19%. `COC(=O)[C@H](O)[C@H]1C(C)(C)[C@H](OC(=O)C(C)C)[C@@]2(O)C(=O)[C@]1(C)C1CC[C@]3(C)C(CC(=O)O[C@H]3c3ccoc3)[C@]13O[C@@H]32` (stereo not given in full): the “activity change, negative = inhibition” value is 25.4% [at 32.5 µM].

As to `CCOc1cc(C(=O)N2CCC(N3CCN(C)CC3)CC2)ccc1Nc1ncc2c(n1)N(C1CCCC1)c1ccccc1C(=O)N2C`, the “activity change, negative = inhibition” value is 40.9%. Take `C=CC(C)(C)C12C=C(OC)C(=O)N3C(C(C)C)C(=O)NC31N(OC)c1ccccc12` (stereo not given): the “activity change, negative = inhibition” value was -16.5% [at 57.1 µM]. Regarding `CC1NC(=O)CCCNC(=O)C(Cc2c[nH]c3ccccc23)NC(=O)C(C)NC(=O)C(C(C)C)NC(=O)C(C(C)c2ccccc2)NC(=O)C(C(C)C)NC1=O` (stereo not drawn) (cyclo([GABA]AV[ξPhe(βξ-Me)]VAW); configuration not given here), the “activity change, negative = inhibition” value was 0.644% [at 32.5 µM].

Source of the values: PubChem BioAssay (NCATS).
